Sampled rows, rich in hits. Any-hit rate of the full collection: about 1.8%.
PME-1 primary = PME-1 (human) inhibition. Q9Y570. recombinant PME-1, FP-Rh probe fluorescence polarization. inhibition, % at 5.9 µM. 320,000 compounds, 0.53% hits. AID 2130;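 active = inhibition above the campaign mean of all compounds plus 3 SD, cut at about 26% in these data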;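 also: competitive labeling of PME-1 active site by serine hydrolase directed probe; 0% = PME-1 with DMSO and 100% = wells lacking PME-1 enzyme; inhibitors block probe labeling so polarization falls and inhibition rises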
LYPLA2 counter = LYPLA2 (human) inhibition in PME1 counter-screen | recombinant LYPLA2, FP-Rh probe fluorescence polarization | inhibition, % at 5.9 µM | 320,000 compounds, 0.38% hits;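 active = inhibition above the screen-wide mean plus 3 SD, limit set per campaign, cut at about 26% in these data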;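 also: 0% = LYPLA2 with DMSO and 100% = wells lacking LYPLA2 enzyme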
PAD4 inh = inhibitors of human PAD4 | 330,000 compounds, 0.41% hits | recombinant PAD4, RCA probe fluorescence polarization | inhibition, % at 6.36 µM | Q9UM07 | AID 485272;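 active = percent inhibition above a cutoff equal to the mean of all tested compounds plus 3 SD, cut at about 15% in these data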;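 also: 0% = PAD4 with RCA probe and DMSO and 100% = probe without PAD4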
LYPLA1 counter = blocks human lysophospholipase 1, a PME1 counter-screen | recombinant LYPLA1, FP-Rh probe fluorescence polarization | 320,000 compounds, 0.16% hits | inhibition, % at 5.9 µM;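 active = inhibition above the mean of all tested compounds plus 3 SD, set per campaign, cut at about 14% in these data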;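 also: inhibitors block serine hydrolase probe labeling of LYPLA1 so polarization falls; 0% = enzyme with DMSO and 100% = wells lacking LYPLA1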
Target sequence (O75608 whole entry, looked up): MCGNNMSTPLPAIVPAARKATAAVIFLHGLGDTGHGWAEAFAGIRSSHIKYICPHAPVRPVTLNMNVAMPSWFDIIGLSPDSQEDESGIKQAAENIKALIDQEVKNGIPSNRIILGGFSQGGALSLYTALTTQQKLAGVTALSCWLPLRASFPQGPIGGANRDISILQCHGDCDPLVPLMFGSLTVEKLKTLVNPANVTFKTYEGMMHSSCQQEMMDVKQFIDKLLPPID
GSTO1 counter = GSTO1 inhibition, counter-screen for RBBP9 inhibitors; P78417; recombinant GSTO1, activity-based probe fluorescence polarization; inhibition, % at 5.96 µM; 300,000 compounds, 1.1% hits;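 active = inhibition above the campaign mean inhibition plus 3 SD, cut at about 35% in these data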;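 also: 0% = GSTO1-1 with DMSO and 100% = wells lacking GSTO1-1 enzyme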
Target sequence (P78417 whole entry, looked up): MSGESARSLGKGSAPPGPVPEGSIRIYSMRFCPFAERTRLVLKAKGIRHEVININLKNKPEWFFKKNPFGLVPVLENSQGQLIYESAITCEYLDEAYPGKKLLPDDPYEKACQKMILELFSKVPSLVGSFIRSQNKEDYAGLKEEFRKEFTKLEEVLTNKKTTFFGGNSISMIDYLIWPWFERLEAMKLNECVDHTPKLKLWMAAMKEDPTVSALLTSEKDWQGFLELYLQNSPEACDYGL
Fam108B inh = blocks mouse Fam108B hydrolase in RBBP9 counter-screen. recombinant Fam108B, FP-Rh probe fluorescence polarization. 300,000 compounds, 0.33% hits. inhibition, % at 9.51 µM. AID 1947;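 active = inhibition above the screen mean inhibition plus 3 SD, computed separately per campaign, cut at about 18% in these data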;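 also: inhibitors lower polarization as less probe binds the enzyme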
An asterisk follows results filed as active.

`COc1cc(C2C(C#N)=C(N)OC3=C2C(=O)CCC3)c([N+](=O)[O-])cc1OC` (stereo unspecified) gave PME-1 primary -27.6, LYPLA2 counter -1.5, PAD4 inh -6.4, LYPLA1 counter -8.9, GSTO1 counter 37.5* and Fam108B inh 19.1*.
`Cc1ccccc1NC(=O)C(C)n1c2ccccc2c2nc(=O)cc(C)n21` (stereo unspecified) gave PME-1 primary 1.3, LYPLA2 counter 5.2, PAD4 inh -2.9, LYPLA1 counter 1.4, GSTO1 counter -3.1 and Fam108B inh -1.1.
`COc1cccc(CNC(=O)COC(=O)/C=C/c2ccc(SC)cc2)c1` gave PAD4 inh -2.6.
CCN(CC)S(=O)(=O)c1ccc(Cl)c(NC(=O)COC(=O)c2cccn2C)c1 was read as PME-1 primary 32.9*, LYPLA2 counter -5.7, PAD4 inh -7.5, LYPLA1 counter -1.0, GSTO1 counter 0.3 and Fam108B inh -8.8.
Screening Cc1ccc(O)c(C(=O)c2cc(C#N)c(=O)n(-c3nccs3)c2)c1 returned PME-1 primary 33.2*, LYPLA2 counter -7.3, PAD4 inh -11.0, LYPLA1 counter -6.9, GSTO1 counter 9.4 and Fam108B inh 7.6.
Cn1nc(C(=O)OCc2ccc(F)cc2)c2ccccc2c1=O was read as PME-1 primary 4.1, LYPLA2 counter 6.2, PAD4 inh -2.4, LYPLA1 counter 3.2, GSTO1 counter -2.3 and Fam108B inh -1.7.
For COc1cc(CN2CCCC(CO)(Cc3cccc(Cl)c3)C2)cc2c1OCO2 (stereo unspecified) the results were PME-1 primary -4.8, LYPLA2 counter -3.3, PAD4 inh 0.5, LYPLA1 counter -1.5, GSTO1 counter -1.1 and Fam108B inh 10.3.
COc1ccc(Br)cc1C1Nc2cccc3cccc(c23)N1 was read as PME-1 primary -0.3, LYPLA2 counter -4.4, PAD4 inh -8.9, LYPLA1 counter -1.0, GSTO1 counter 4.4 and Fam108B inh 2.1.
`COCCn1c(C)cc(C(=O)COC(=O)c2ccc(Cl)c(S(N)(=O)=O)c2)c1C` gave PME-1 primary -3.7, LYPLA2 counter 1.5, PAD4 inh 1.3, LYPLA1 counter 3.0, GSTO1 counter -7.1 and Fam108B inh 25.1*.
Screening Cc1ccc(-n2nc(C)c3c2OC(N)=C(C#N)C3c2ccco2)cc1 (stereo unspecified) returned PME-1 primary -7.4, LYPLA2 counter 4.7, PAD4 inh -12.0, LYPLA1 counter -1.3, GSTO1 counter 35.6* and Fam108B inh -3.2.
COc1cccc(/C=N/Nc2nc3ccccc3n3cnnc23)c1O was read as PME-1 primary 29.0*, LYPLA2 counter -3.2, PAD4 inh -10.1, LYPLA1 counter -3.2, GSTO1 counter -0.2 and Fam108B inh 11.2.
`CCCCC1=CC2=CC(=O)C(C)(O)C(=O)C2=CO1` (stereo unspecified) gave PME-1 primary 6.4, LYPLA2 counter 8.2, PAD4 inh -5.0, LYPLA1 counter 1.6, GSTO1 counter 24.8 and Fam108B inh 4.0.
CCCCOC(=O)c1ccc(NC(=O)Nc2ccc(OC)c(OC)c2)cc1 was read as PME-1 primary 39.8*, LYPLA2 counter -5.0, PAD4 inh 0.3, LYPLA1 counter -10.8, GSTO1 counter -49.8 and Fam108B inh 13.6.
For O=C(N/N=C\c1ccc(COc2ccc([N+](=O)[O-])cc2)o1)c1cccc(Cl)c1 the results were PME-1 primary 35.6*, LYPLA2 counter -1.3, PAD4 inh 5.2, LYPLA1 counter -14.0, GSTO1 counter -2.4 and Fam108B inh 12.6.
Screening COc1ccc(S(=O)(=O)N(C)C)cc1NC(=O)Cc1c[nH]c2ccccc12 returned PME-1 primary 78.4*, LYPLA2 counter 0.8, PAD4 inh -7.9, LYPLA1 counter -4.6, GSTO1 counter 9.1 and Fam108B inh -8.2.
For CC(=O)Nc1ccc(Sc2ccccc2C(=O)Nc2ccc(F)cc2)cn1 the results were PME-1 primary 0.8, LYPLA2 counter -1.3, PAD4 inh -0.1, LYPLA1 counter -1.5, GSTO1 counter -2.5 and Fam108B inh 1.0.
`COc1ccc(NC(=O)C(c2ccccn2)N(C(C)=O)c2ccc(C)cc2)cc1` (stereo unspecified) gave PME-1 primary -5.8, LYPLA2 counter -2.0, PAD4 inh -4.5, LYPLA1 counter -0.7, GSTO1 counter 9.4 and Fam108B inh -0.7.
`CC(C)(C)n1nnnc1C(c1cccs1)N(Cc1cccnc1)Cc1ccco1` (stereo unspecified) gave PME-1 primary 30.4*, LYPLA2 counter 0.7, PAD4 inh 9.0, LYPLA1 counter -3.2, GSTO1 counter 2.5 and Fam108B inh -1.2.
Screening C=CCn1c(=O)c2ccccc2n2c(SCC(=O)c3ccccc3)nnc12 returned PME-1 primary 1.9, LYPLA2 counter -0.6, PAD4 inh -3.4, LYPLA1 counter -1.7, GSTO1 counter 35.9* and Fam108B inh -2.6.
For CCCn1c(CNc2ccccc2O)nc2ccccc21 the results were PME-1 primary 5.2, LYPLA2 counter 2.8, PAD4 inh 4.5, LYPLA1 counter -2.5, GSTO1 counter 34.8* and Fam108B inh 11.8.
`CCOc1ccc(-c2n[nH]c(C)c2Oc2ccc(OC)cc2)c(O)c1` gave PME-1 primary -5.0, LYPLA2 counter -10.8, PAD4 inh 0.6, LYPLA1 counter -12.0, GSTO1 counter 2.2 and Fam108B inh 0.1.
`CN(C)S(=O)(=O)c1cccc(NC(=S)NNC(=O)c2cc3ccccc3cc2O)c1` gave PME-1 primary 26.7*, LYPLA2 counter -3.4, PAD4 inh -2.1 and LYPLA1 counter -8.4.
`COc1ccc(Cc2c(O)nc(SCC(=O)NC(C)(C)C)[nH]c2=O)cc1` gave PME-1 primary -3.8, LYPLA2 counter -1.1, PAD4 inh -0.1, LYPLA1 counter -1.9, GSTO1 counter 9.7 and Fam108B inh 0.2.
COc1ccc(N2CCN(C(=O)CCNC(=O)c3ccc(C(C)(C)C)cc3)CC2)cc1 was read as PME-1 primary 0.0, LYPLA2 counter 6.2, PAD4 inh -0.5, LYPLA1 counter -2.8, GSTO1 counter 4.3 and Fam108B inh -2.2.
For CCCC1=Nc2cc(C(=O)N3CCN(c4ccccn4)CC3)ccc2Sc2ccc(C)cc21 the results were PME-1 primary -12.1, LYPLA2 counter -6.5, PAD4 inh 1.3, LYPLA1 counter -3.7, GSTO1 counter -6.2 and Fam108B inh -2.0.
`c1ccc2c(c1)nnn1c3ccccc3nc21` gave PME-1 primary 0.7, LYPLA2 counter 1.9, PAD4 inh -2.1, LYPLA1 counter -3.5, GSTO1 counter 5.6 and Fam108B inh -3.7.
Screening O=C(CN1CCCCCC1)Nc1ccc([N+](=O)[O-])cc1Cl returned PME-1 primary -0.8, LYPLA2 counter -1.5, PAD4 inh 4.3, LYPLA1 counter -1.7, GSTO1 counter 4.5 and Fam108B inh -0.8.
For CN(CC(=O)Nc1c(Cl)cccc1Cl)C(=O)C1CSC2(C)CCC(=O)N12 (stereo unspecified) the results were PME-1 primary 6.0, LYPLA2 counter 1.3, PAD4 inh 4.6, LYPLA1 counter -0.5, GSTO1 counter 1.8 and Fam108B inh 0.6.

Screens: PubChem BioAssay, The Scripps Research Institute Molecular Screening Center
